NIH3T3 tox: NIH 3T3 cell cytotoxicity; NIH 3T3 viability, CellTiter-Glo ATP luminescence, 48-72 h; Potency, µM (titrated, usually from 96.7 µM), for inactives: at the top dose activity change, negative = cytotoxicity, hits mostly inhibitors; 4.3% of 94,000 active; AID 1345082; also: nearly all actives have a fitted effect of over 55% in size
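Cytotoxicity is measured as loss of cellular ATP: NIH 3T3 cells (400/well) are exposed to compound for 48 or 72 hr at 37 °C, then CellTiter-Glo luminescence is imaged after 10 min at room temperature.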
Luciferase inh: Photinus pyralis luciferase inhibition; purified P. pyralis luciferase, luminescence, biochemical; Potency, µM (top dose mostly 115 µM), actives largely listed as inhibitors; 2.5% of 76,000 active; P08659; also: nearly all actives have a fitted effect of over 65% in size
Target sequence (P08659 whole entry, looked up): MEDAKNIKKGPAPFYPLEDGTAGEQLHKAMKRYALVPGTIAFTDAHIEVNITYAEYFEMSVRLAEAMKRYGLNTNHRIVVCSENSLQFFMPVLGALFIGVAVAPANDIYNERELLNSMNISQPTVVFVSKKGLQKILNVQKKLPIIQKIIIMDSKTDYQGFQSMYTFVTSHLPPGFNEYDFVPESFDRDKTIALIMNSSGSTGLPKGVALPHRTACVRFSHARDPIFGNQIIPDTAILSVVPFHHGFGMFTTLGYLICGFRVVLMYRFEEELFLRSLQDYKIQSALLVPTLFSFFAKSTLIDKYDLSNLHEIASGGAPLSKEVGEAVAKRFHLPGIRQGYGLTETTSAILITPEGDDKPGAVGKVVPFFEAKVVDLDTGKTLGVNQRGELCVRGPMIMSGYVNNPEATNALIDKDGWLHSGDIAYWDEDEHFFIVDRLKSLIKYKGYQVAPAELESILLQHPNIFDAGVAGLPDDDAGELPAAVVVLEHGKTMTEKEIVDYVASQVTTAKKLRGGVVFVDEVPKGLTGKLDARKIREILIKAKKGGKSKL
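Cell-free enzyme assay, 10nM P. pyralis luciferase, luciferin and ATP each at 10uM. Inhibition profiled over a 6-point titration, read as luminescence.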
HEK293 tox: HEK 293 cell cytotoxicity; HEK 293 viability, ATP luminescence (CellTiter-Glo), 48-72 h; Potency, µM (doses to about 115 µM), for the others: at the highest dose activity change, negative = cytotoxicity, usual class: inhibitors; 6.6% of 94,000 active; AID 1345083; also: nearly all actives have a fitted effect of over 60% in size
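HEK 293 cells at 250 cells/well were exposed to compounds by pintool transfer for 48 or 72 hr at 37 degree Celsius, 5% CO2. Viability was read as ATP-coupled luminescence with CellTiter-Glo after 10 min at room temperature.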
NPR1 antag: human Npr1 receptor antagonism | P16066 | HEK293 hNpr1 GloSensor cGMP, ANP-stimulated luminescence | Potency, µM (series often up to 46.3 µM), without a hit: at the highest dose activity change, negative = inhibition, hits mostly inhibitors | 1.6% of 76,000 active | AID 1347048; calls by dose curve; also: nearly all actives have a fitted effect of over 60% in size
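HEK293 cells stably expressing human Npr1 and cGMP GloSensor pGS-40F, loaded 2 h with 2% GloSensor reagent, given compound 30 min at room temperature. Luminescence read before and 20 min after 0.1 nM hNppA.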
* marks the source's active call; other numbers are inactive results; i = inactive; ? = inconclusive; nt = no result shown; ! = not active in a repeat; [ ] = another dose, or the depositor's remark. Hits are enriched below; roughly 11% of the tested compounds scored in any of these assays. Unless noted, calls follow the shape of the dose curve; as a rule, active = well fitted curve in the direction sought with a large enough effect; inconclusive = small, poorly fitted or top-dose-only effect, or another doubt; inactive = no such curve, though single readings can be large; an effect the other way counts as inactive or inconclusive. % is scaled to controls: 0 for no effect and ±100 for the full control effect; potency is read from the fitted curve at half-maximal effect.

SMILES	NIH3T3 tox	Luciferase inh	HEK293 tox	NPR1 antag
CN(C)c1cccc(Nc2cc3c(cn2)CN(Cc2ccccc2)CCN3)c1	44.7µM*	22.4µM*	28.2µM*	?
Cc1cnc(CC2CCN(S(=O)(=O)c3ccc4c(c3)CCC4)C2)n1CC1CC1 (centres undefined)	?	i	50.1µM*	?
CCCCC(=O)N1CCc2c(nc3cc(-c4ccccc4Cl)[nH]n3c2=O)C1	15.8µM*	i	?	-5.9%
Cc1ccccc1C(=O)NC1CCN(c2nccc(Nc3ccccc3F)n2)CC1	?	nt	20µM*	nt
CC(C)NCC1(COc2ccc(C(F)(F)F)cn2)C[C@@H](O)[C@@H](O)C1 (some centres undefined)	i	i	i	4.0%[70.6 µM]
O=C(c1ccc(F)cc1)N1CC(=O)N(C2CCC2)CC(O)C1 (centres undefined)	?	nt	-12.7%	nt
Cc1ccc(C(=O)N2CCC(n3cnnc3-c3ccccc3)CC2)s1	-5.0%	nt	-13.3%	nt
CS(=O)(=O)c1ccc(O[C@H]2COCCN(C3CCC3)C2)cc1	-20.2%[174 µM]	i	-23.0%[172 µM]	3.2%[70.6 µM]
O=C(NCCc1ccc(F)cc1)C1CCCN(Cc2cccc(-c3ccc(F)cc3F)c2)C1 (centres undefined)	?	nt	39.8µM*	nt
CCc1nc2c(c(-c3ccc(O)cc3)n1)CCN(Cc1ccccc1C(F)(F)F)CC2	39.8µM*	i	?	-2.0%
C#CCNC(=O)C1CCN(c2nccc(Nc3ccccc3Cl)n2)CC1	44.7µM*	nt	?	nt
O=C(O)c1ccccc1CN1CCC2(Cc3ccccc3CNC2=O)C1 (centres undefined)	i	nt	i	nt
CN(C)c1ccc(CN2CCNc3cc(-c4ccccc4)ncc3C2)cc1	?	i	?	-3.1%[70.6 µM]
O=C(c1ccccc1Cl)N1CCC(C(=O)N2CCC(N3Cc4cccn4C3=O)CC2)CC1	-22.4%	nt	-26.7%	nt
CC1=C[C@@H](CNS(=O)(=O)c2cccc(F)c2)[C@H](C(C)C)C[C@H]1CC(=O)O	44.7µM*	i	-30.7%[172 µM]	-1.4%[70.6 µM]
COc1ccccc1Nc1ccnc(N2CCC(C(=O)NCCSC)CC2)n1	39.8µM*	nt	?	nt
COc1cccc(Nc2ccnc(-c3nnc(C)n3C3CCCCC3)c2)c1	89.1µM*	i	70.8µM*	-25.1%[70.6 µM]
COc1ccc(Nc2ccc3c(n2)CN(Cc2ccc(C(F)(F)F)cc2)C(=O)CO3)cn1	?	i	?	-22.2%
CC(=O)NCCNC(=O)c1ccc(-c2ncc3cnc(-c4cccc(F)c4)cn23)cc1	?	i	-31.3%[172 µM]	-1.2%[70.6 µM]
CN1CC(=O)N(C2CCC2)Cc2c(NC3CCNCC3)ncnc21	i	nt	i	nt
CCC1Oc2ccc(NC(=O)c3cccc(OC)c3)cc2CN(Cc2ccccc2)C1=O (centres undefined)	?	i	44.7µM*	-23.0%
CN(Cc1ccc(F)cc1)Cc1ccc(-c2ccccc2)cc1	-9.0%[138 µM]	i	0.4%[172 µM]	0.0%[70.6 µM]
Oc1cccc(-c2cc(C3=CCOCC3)c3cncn3c2)c1	100µM*	i	?	-10.8%[70.6 µM]
Cc1ccc(C(=O)N2CCC3(CC2)N=C(c2ccccc2)NO3)cc1	-6.9%	i	?	0.5%
Cn1ccc2c(C(=O)NCc3cccnc3)nc(-c3ccccc3C(F)(F)F)cc21	44.7µM*	i	70.8µM*	-2.5%[70.6 µM]
SMILES	NIH3T3 tox	Luciferase inh	HEK293 tox	NPR1 antag
COC1CCOC2(CCN(C(=O)Cc3cccc(F)c3)CC2)C1 (centres undefined)	-9.9%	i	-6.6%	0.0%
Cn1cc(-c2cnc3[nH]cc(CC(=O)N4CCCC4)c3c2)cn1	31.6µM*	i	-29.0%[172 µM]	9.0%[70.6 µM]
N#Cc1cccc(CN2CCC(c3nc4ccc(F)cc4c(=O)[nH]3)CC2)c1	?	i	22.4µM*!	1.5%
CN1c2cc(C(=O)Nc3ccc(N4CCOCC4)cc3)ccc2C(=O)N2CCCCC21 (centres undefined)	?	i	?	-6.4%
O=C(CC1CCCC1)N1CCC2(CC1)CC(CO)N(C(=O)c1ccccc1)C2 (centres undefined)	?	nt	0.0%	nt
COc1ccc(C(=O)Nc2ccc(-c3noc([C@@H]4CCCN4Cc4ccc(Cl)cc4)n3)cn2)cc1	?	i	?	?
CN1CCCCCCN(C(=O)COc2ccccc2)[C@H]2CCC[C@H]2C1=O	-10.9%	i	-20.7%	-4.0%

Source: PubChem BioAssay
